Assay results from PubChem BioAssay (NCI).
Compounds without any hit were thinned out: in the full panel of roughly 83,000, 20% have a hit.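 96-well plates, one dose, 48 hours. Percent growth reported; active if below 10.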 Unmarked numbers belong to inactive results. The source made the active and inactive calls.

Assays:
Assay in all cases: NCI-60 one-dose screen, 48 h (100 = growth as untreated, 0 = no growth, -100 = all killed)
Conditions in all cases: 10 µM unless noted
SR leukemia = system: SR leukemia
OVCAR-8 ovarian = system: OVCAR-8 ovarian
OVCAR-5 ovarian = system: OVCAR-5 ovarian
OVCAR-4 ovarian = system: OVCAR-4 ovarian
SK-OV-3 ovarian = system: SK-OV-3 ovarian
IGROV1 ovarian = system: IGROV1 ovarian
OVCAR-3 ovarian = system: OVCAR-3 ovarian
HS 578T breast = system: HS 578T breast
NCI/ADR-RES ovarian = system: NCI/ADR-RES ovarian

| Structure (SMILES) | growth (SR leukemia) | growth (OVCAR-8 ovarian) | growth (OVCAR-5 ovarian) | growth (OVCAR-4 ovarian) | growth (SK-OV-3 ovarian) | growth (IGROV1 ovarian) | growth (OVCAR-3 ovarian) | growth (HS 578T breast) | growth (NCI/ADR-RES ovarian) |
| --- | --- | --- | --- | --- | --- | --- | --- | --- | --- |
| COc1ccc(/C=C2\COc3ccc(O)cc3C2=O)c(OC)c1 | 19.5% | 63.3% | 94.3% | 96.1% | 58% | 67.3% | 27% | 66% | 33% |
| Cc1[nH]c(-c2nc3ccccc3[nH]2)c(C)c1C(=O)NNc1ccc(Cl)cc1 | 88.6% | 90.2% | 101% | 88.2% |  | 88% | 98.4% | 92.7% | 96.3% |
| O=C(O)c1ccccc1C(=O)Nc1ccc(Cl)cc1 | 80.4% | 87.7% | 103% | 110% | 109% | 102% | 110% | 132% | 104% |
| CC(=O)Nc1ccc(-c2cc3c(NCc4ccc(F)cc4)ncnc3s2)cc1 | 77.2% | 26.9% | 78.1% | 44.5% | 69.5% | 61.1% | 81.6% | 70.3% | 69.4% |
| CC(C)(C)OC(=O)N1Cc2cc3ccccc3nc2C1CO (centres undefined) | 137% | 92.2% | 110% | 96% | 119% | 92.7% | 101% | 102% | 106% |
| CCCCC1COc2cccc3c(SCC(=O)N(C)c4cccc(Cl)c4)cc[n+]1c23 (centres undefined) | 100% | 118% | 109% | 129% | 108% | 112% | 121% | 109% | 111% |
| NS(=O)(=O)Oc1ccc(NC(=O)C23CC4CC(CC(C4)C2)C3)cc1Cl | 99% | 98.4% | 101% | 83.9% |  | 95.9% | 103% | 95.5% | 93.6% |
| Cn1cc(-c2ccc3nc(-c4ccc(CC(=O)Nc5cc(C(C)(C)C)no5)cc4)cnc3c2)cn1 | 15.2% [30 µM] | 31.5% [30 µM] | 44.8% [30 µM] | 28.7% [30 µM] | 11.2% [30 µM] | -2.97% [30 µM] (active) | 29.6% [30 µM] | 21.9% [30 µM] | 19.8% [30 µM] |
| O=C(Oc1ccc[nH]c1=O)c1cc([N+](=O)[O-])cc([N+](=O)[O-])c1 | 136% | 93.6% | 106% | 110% | 116% | 162% | 113% | 124% | 114% |
| CCCCCCCCCCCCCCCCCC1=NCCN1C(=O)OCCO | -10.5% (active) | 19.3% | 68.1% | 28.2% | 61.7% | -35.3% (active) | 76% | 11.6% | 51.4% |
| N#C/C=C(\c1ccc([N+](=O)[O-])cc1)n1nnc2cc(Cl)c(Cl)cc21 | 13% | 15.7% | 10.1% | 0.234% (active) |  | -43% (active) | -48% (active) | 27.8% |  |
| N=C(N)c1ccc(-c2ccc(-c3ccc(Cl)c(Cl)c3)o2)nc1 | 1.79% (active) | -16.1% (active) | 39% | -68.4% (active) |  | 22.3% | -80.8% (active) | 94.8% |  |
| CCOC(=O)C1=C(C)NC(SCc2nnc(-c3ccc(Cl)cc3)o2)=NC1c1ccc(Cl)cc1Cl (centres undefined) | 37.9% | 54.2% | 89% | 52.7% | 90.3% | 43.9% | 62.8% | 67.1% | 54.6% |
| COc1ccc(-c2nnc(SCC(=O)NC3=NN=C(c4ccccc4)CS3)o2)cc1 | 86.6% | 83% | 102% | 100% | 93.5% | 108% | 107% | 97.3% | 104% |
| N=c1ccn2c(n1)OC1C(O)C(CO)OC12 (centres undefined) | 181% | 28.8% | 71.2% | 52.4% | 47% | 12.6% | 67.1% | 85.2% | 31.8% |
| CCCCOc1nc2ccc(Cl)cc2cc1/C=C/C(=O)/C=C1/CC(c2cc3cc(Cl)ccc3nc2OCCCC)Nc2ccccc2N1 (centres undefined) | 91.2% | 101% | 93.8% | 101% | 86.1% | 67.2% | 102% | 91.1% | 98.3% |
| Cc1cc(C)on1 | 70.8% | 92.4% | 116% | 98% | 111% | 110% |  | 102% | 109% |
| O=[N+]([O-])c1ccc(-c2cc3c(Nc4ccc(OCc5cccc(Cl)c5)c(Cl)c4)ncnc3s2)cc1 | 48.9% | 53.4% | 88.2% | 41.1% | 58.5% | 76.8% | 26.7% | 82.1% | 68.1% |
| COc1ccc(/C=C2\COc3ccc(O)c(O)c3C2=O)c(OC)c1 | 18.9% | 41.5% | 74.1% | 47.3% | 72.7% | 31.3% | 29.4% | 65.5% | 57.8% |
| O=C(CCc1nc(-c2cccc(Cl)c2)no1)Nc1ccccn1 | 89.1% | 106% | 100% | 107% | 104% | 90.4% | 108% | 93.8% | 95% |
| Clc1ccc(/C=C/c2nc(Nc3ccc(Cl)cc3)c3ccccc3n2)cc1 | 104% | 102% | 106% | 112% | 96.6% | 78.2% | 106% | 103% | 103% |
| CCOC(=O)c1sc(-c2ccc(OS(=O)(=O)c3ccc(C(C)(C)C)cc3)c(C=O)c2)nc1C | 14.5% | 38.2% | 64.3% | 39.2% | 85.5% | 32% | 30% | 52.9% | 32.4% |
| N#Cc1cnn2c(-c3ccc(Cl)cc3)nc(NCCc3ccccc3)nc12 | 83.5% | 88.8% | 101% | 85.7% | 74.5% | 83.4% | 99.2% | 99.6% | 90.1% |
| CCn1c(Sc2nnc(NC(=O)CSC(=S)N3CCCCC3)s2)nc2c1c(=O)n(C)c(=O)n2C | 44.8% |  | 93.6% | 84% |  | 78.5% | 56.5% | 91.4% | 42.2% |
| CC(C)(C)c1ccc(C(=O)Nc2sc3c(c2C(N)=O)CCC(=O)C3)cc1 | 11.1% | 8.88% (active) | 12.3% | -91.1% (active) |  | -21.6% (active) | -78.8% (active) | -12% (active) | -0.603% (active) |
| O=C1CCC(N2C(=O)c3cccc(NCCCC4CCN(CCNC(=O)c5cc6c(o5)C(=O)c5ccccc5C6=O)CC4)c3C2=O)C(=O)N1 (centres undefined) | 14.5% | 6.28% (active) | -98% (active) | -99.3% (active) |  | -50.3% (active) | -90.9% (active) | -25.8% (active) | 20.4% |
| Cc1nc(Nc2ccc(N)cc2)c2ccccc2n1 | 56.8% |  | 100% | 91.2% | 113% | 92.7% | 101% | 104% |  |
| N=C(N)c1ccc(-c2ccc(/C=C/c3ccccc3)s2)cc1 | 1.05% (active) | 8.3% (active) | 13.1% | -24.8% (active) |  | -62.6% (active) | -25.5% (active) | 57.4% | -12.5% (active) |
| Nc1nc(Nc2ccc(Cl)cc2)nn1S(=O)(=O)c1ccc(-c2ccc(F)cc2)cc1 | 85.5% | 83.8% | 85.7% | 89.4% |  | 76.2% | 92.1% | 79.6% | 83.3% |
| O=[N+]([O-])c1ccc(-c2cc3c(Nc4ccc(Cl)c(C(F)(F)F)c4)ncnc3s2)cc1 | 17% | 10.1% | 26.6% |  | -11.5% (active) | 38% | 5.57% (active) | 37.9% | 2.94% (active) |
